Measured values as given in PubChem BioAssay (NCI).
This is part of a sample that, as a whole, favours compounds with a hit. Of some 83,000 tested, about 20% had one in any assay.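 Percent growth is the endpoint: 0 to 100 indicates growth inhibition (40 means 60% inhibition), 0 means no net growth, and negative values indicate cell death.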 Values without a mark were called inactive. Active and inactive are the calls of the source. How the source made its calls: active means growth percent below 10; inactive means the rest.

Key:
Assay in all cases: NCI-60 one-dose screen, 48 h (100 = growth as untreated, 0 = no growth, -100 = all killed)
Conditions in all cases: 10 µM unless noted
SK-MEL-2 melanoma = system: SK-MEL-2 melanoma
EKVX NSCLC = system: EKVX NSCLC
SN12C renal = system: SN12C renal
UO-31 renal = system: UO-31 renal
TK-10 renal = system: TK-10 renal
ACHN renal = system: ACHN renal
CAKI-1 renal = system: CAKI-1 renal
A498 renal = system: A498 renal
CCRF-CEM leukemia = system: CCRF-CEM leukemia
MOLT-4 leukemia = system: MOLT-4 leukemia

| Structure (SMILES) | growth (SK-MEL-2 melanoma) | growth (EKVX NSCLC) | growth (SN12C renal) | growth (UO-31 renal) | growth (TK-10 renal) | growth (ACHN renal) | growth (CAKI-1 renal) | growth (A498 renal) | growth (CCRF-CEM leukemia) | growth (MOLT-4 leukemia) |
| --- | --- | --- | --- | --- | --- | --- | --- | --- | --- | --- |
| CCCCCCNC(=O)c1cc(NCc2cc(O)ccc2O)ccc1O | 95.5% | 66.6% | 56.3% | 34.4% | 68.6% | 57.1% | 56.3% | 99% | 5.38% (active) | 12.5% |
| C=C(C)C1CCC(=C)C2CCC3(C)OC12/C=C(/COC(C)=O)CCC3O (stereo not given) | 85.4% | 96.1% | 106% | 92.7% | 121% | 98.2% | 6.18% (active) | 104% | 130% | 83.6% |
| Cc1c(C(=O)O)nnn1-c1nccs1 | 94.1% | 92.9% | 101% | 91% | 101% | 99.9% | 94.3% | 86.4% | 93.3% | 103% |
| CCc1nc2ccccc2[nH]1 | 127% | 112% | 95.6% | 80.1% | 118% | 108% | 109% | 96.1% | 98.8% | 97.5% |
| O[C@H]1CO[C@H]2[C@@H]1OC[C@@H]2Oc1ccc(Nc2ccnc(Nc3ccc(O[C@H]4CO[C@H]5[C@@H]4OC[C@@H]5O)c(Cl)c3)n2)cc1Cl | 4.23% (active) | 25.2% | -2.74% (active) | 6.06% (active) | 28.5% | 20.3% | 27.3% | 22.7% | 7.39% (active) | 5.65% (active) |
| NC(N)=N/N=C(/c1ccccc1)c1ccc(N)cc1 | 112% | 88.2% | 96.2% | 95% | 135% | 107% | -0.33% (active) | 125% | 124% | 107% |
| O=C(CCCCCCCn1cc(-c2cccnc2)nn1)Nc1ccccc1-c1ccccc1 | 87.9% | 64.9% | 25.8% | 62% | 84% | 54.8% | 17% | 83.3% | 59.9% | 47.4% |
| C=C1C(=O)O[C@H]2[C@H]1CC/C(COC(=O)/C=C\C(=O)NCc1ccc(Cn3c(=O)sn(CCCI)c3=O)cc1)=C\CC[C@@]1(C)O[C@@H]21 | -64.4% (active) | -58.8% (active) | -90.8% (active) | -100% (active) | -79.3% (active) | -100% (active) | -78.6% (active) | -17.6% (active) | -21.1% (active) | -30% (active) |
| CS(=O)(=O)c1ccc(-c2[nH]c3ccc(F)cc3c2/C=N/O)cc1 | 94.9% | 98.4% | 99.1% | 82.5% | 99.4% | 97% | 81.4% | 99.2% | 92.9% | 92.9% |
| Clc1ccc(/C=N\N=c2\scc(-c3ccc(Cl)cc3)n2/N=C/c2ccc(Cl)cc2)cc1 | 91.4% | 109% | 102% | 95.7% | 92.5% | 106% | 107% | 92.1% | 97% | 91.7% |
| CCCCCCNCc1cc(C(C)(C)C)cc(CNCCCCCC)c1O | -7.07% (active) | -47.9% (active) | -42.2% (active) | -80.7% (active) | -80.4% (active) | -84.2% (active) | 16.7% | -7.12% (active) | -10.4% (active) | -14.8% (active) |
| CCc1cc(Cc2cc(CC)cc(C(C)(C)C)c2O)c(O)c(C(C)(C)C)c1 | 52.9% | 17.7% | 19.1% | 30.4% | 37.8% | 13.1% | 19.6% | 63.7% | 12.9% | 14.4% |
| C=C1C(=O)O[C@H]2[C@H]1CC/C(COC(=O)NCc1ccc(Cn3c(=O)sn(CCCCl)c3=O)cc1)=C\CC[C@@]1(C)O[C@@H]21 | 49% | 57.1% | 18.5% | 11% | -65.2% (active) | -57.7% (active) | 27.7% | 104% | -38% (active) | -31.7% (active) |
